Twelve sequences from the supplement of paper PMC10338343 can be followed below.

± gives the standard deviation.
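Further: 1 nM active piRISC with 0.1 nM target library at 33 °C single turnover.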

The test system of this experiment is MILI (PIWIL2) piRISC loaded with L1MC piRNA (26 nt). Put plainly: pre-steady-state target cleavage rate (min^-1); guide: L1MC piRNA 5'p-UAACUAAAUACUAUGCAAGCUGUAGG; MIWI and MILI are mouse PIWI proteins and EfPiwi is from a freshwater sponge; tags in brackets are library labels; higher = faster piRNA-guided slicing of the target. As to conditions: auxiliary factor: 500 nM mouse GTSF1. The gist of the method:
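The pre-steady-state cleavage rate was derived from a burst-and-steady-state fit of Cleave-'n-Seq data. For these assays, 1 nM active affinity-purified piRISC loaded with a single synthetic guide was mixed with […] a transcribed, DNA-blocked target RNA library in HEPES–potassium acetate buffer at 33 °C, with or without 500 nM GTSF1 partner protein, for 0–8 or 0–960 min. Sequencing counts of uncleaved targets were normalised to depth and to weakly complementary targets, and k3 was capped at 0.0001 min^-1 after three trials were pooled.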
Regarding UCCUGGAUGUCGAUCCAUAGUAUUUAGUUA, the “pre-steady-state target cleavage rate” value was 0.00686 ± 0.0039.

Turning to UCCUGGAUGUCGUUGCAUAGUUUUUAGUAA, the “pre-steady-state target cleavage rate” value is 0.00481 ± 0.004.

As to UCCUGGUACUGCUUGCAUAGUAUUAAGUUA, the “pre-steady-state target cleavage rate” value came out at 0.15 ± 0.035.

As to UCCUGGAUCAGCUUGCAUACUAUUUUCAAA, the “pre-steady-state target cleavage rate” value was found to be 0.00818 ± 0.004.

Consider UCCUGCUACAGCUUGCAUAGUAUUAAGUAA, for which the “pre-steady-state target cleavage rate” value turned out to be 0.172 ± 0.042.

In the case of “UCCUGGAUGUCCUUGCAUAGUAUAAUCAAA [g8:g19:cont:t1A]”, the “pre-steady-state target cleavage rate” value was 0.00606 ± 0.0037.

Turning to UCCUGGAUGUCGAUGCAUAGUAUUUACUUA, the “pre-steady-state target cleavage rate” value worked out at 0.0276 ± 0.01.

UCCUGGAUGUCGUUGGAUAGUAUUUAGUUA: the “pre-steady-state target cleavage rate” value was found to be 0.0108 ± 0.0042.

Take UCCUCCUACAGCUUGCAUGAGUAUUUAGUUA: the “pre-steady-state target cleavage rate” value was found to be 0.011 ± 0.0056.

Consider UCCUGGAUCAGCUUGCAUACUAUUUUGUUA, for which the “pre-steady-state target cleavage rate” value came to 0.0178 ± 0.0061.

UCCUGGAUGUCGAUGCAUAGUCAUUUAGUUA: the “pre-steady-state target cleavage rate” value is 0.00452 ± 0.004.

For the sequence UCCUGGAUGUCGAAGCAUAGUAUAUAGUAA, the “pre-steady-state target cleavage rate” value came to 0.012 ± 0.0042.
